# CYP2C9 act – CYP2C9 (human) activation; P11712; recombinant CYP2C9, luciferin-H conversion, luminescence; stronger effect = higher value; factor 1 = untreated enzyme, 0 = blocked; activation factor at 5 µM; 96,000 tested, 1.4% active;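 active means activation factor of 2 or more for CYP2C9 at a 5 µM dose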;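 further: 0 = sulfaphenazole-blocked wells and 1 = vehicle-only wells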
# Target sequence (P11712 whole entry, looked up): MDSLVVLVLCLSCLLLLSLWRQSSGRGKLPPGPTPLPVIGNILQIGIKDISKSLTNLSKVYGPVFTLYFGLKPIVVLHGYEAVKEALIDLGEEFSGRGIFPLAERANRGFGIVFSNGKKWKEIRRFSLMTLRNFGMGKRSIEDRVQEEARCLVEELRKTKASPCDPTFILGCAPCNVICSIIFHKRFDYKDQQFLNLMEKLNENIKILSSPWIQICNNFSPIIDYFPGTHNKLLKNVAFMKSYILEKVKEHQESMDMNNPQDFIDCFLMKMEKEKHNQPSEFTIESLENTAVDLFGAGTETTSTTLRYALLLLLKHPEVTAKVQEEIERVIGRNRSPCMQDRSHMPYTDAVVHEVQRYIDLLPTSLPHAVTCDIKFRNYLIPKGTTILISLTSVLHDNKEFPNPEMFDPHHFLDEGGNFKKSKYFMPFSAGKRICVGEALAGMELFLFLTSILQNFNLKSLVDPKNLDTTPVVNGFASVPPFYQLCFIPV
# hDAT+cocaine – modulates human dopamine transporter uptake under cocaine. Q01959. LLC-PK1 hDAT cells, [14C]-dopamine uptake with cocaine IC80; actives deviate in either direction. B-score at 10 µM. 110,000 tested, 1.3% active. AID 449768;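 active means Z score or B-score, a plate-position-corrected score, falls beyond the plate's 99.7% confidence bounds, in either direction; inactive means both scores lie inside the 99.7% bounds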;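 further: scored against the spread of the other compound wells on the same plate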
# D1 allo mod – D1 dopamine receptor (human) allosteric modulation | P21728 | HEK293 D1, CRE-luciferase, dopamine EC30 potentiation; actives deviate in either direction | B-score at 10 µM | 58,000 tested, 5.9% active | AID 641;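 active means luminescence count or its row- and column-corrected plate score outside the 99.7% band of the plate's sample wells, on either side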
# CYP2C19 act – cytochrome P450 2C19 (human) activation; P33261; recombinant CYP2C19, luciferin-H EGE luminescence; stronger effect = higher value; 0 = fully inhibited enzyme, 1 = untreated enzyme; activation factor at 5 µM; 96,000 tested, under 10 active; AID 1025;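 active means activation factor of at least 2 at 5 µM in the primary screen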;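 further: 0 = wells with 2.5 mM tranylcypromine and 1 = vehicle-only wells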
# CYP2C9 inh – human CYP2C9 inhibition. P11712. CYP2C9 Supersomes, luciferin-H conversion, luminescence. inhibition, % at 5 µM. 96,000 tested, 20% active;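 active means blocking of liver enzyme CYP2C9 beyond about 50% at 5 µM, limit read from the data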
# CYP2C19 inhib – blocks human cytochrome P450 2C19; 96,000 tested, 21% active; AID 778; inhibition, % at 5 µM; CYP2C19 Supersomes, luciferin-H EGE luminescence, 30 min; P33261;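 active means CYP2C19 inhibition above a set limit at 5 µM in the primary screen, cut at about 50% in these data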;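 further: plate controls were negative control wells for no effect and 2.5 mM tranylcypromine positive control for full effect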
# Active calls of the source: *; · = no result shown. Most compounds without a hit are left out; they make up all but 28% or so of the library.
SMILES,CYP2C9 act,hDAT+cocaine,D1 allo mod,CYP2C19 act,CYP2C9 inh,CYP2C19 inhib
Cc1ccnc(N2CCC(C(=O)NNC(=O)c3ccccc3)CC2)n1,0.9,0.8,·,0.9,8,8
Cc1onc(-c2ccccc2Cl)c1-c1nc(-c2ccncc2)no1,0.1,1.4,·,0,88*,99*
COC(=O)CCN1CCC(C(N)=O)CC1,0.5,-0.57,0.17,0.9,48,10
Nn1c(SCc2nc3ccccn3c2Br)nnc1-c1cccnc1,2.5*,0.34,0.02,0.9,-153,9
CCOC(=O)/C=C1\SCC(=O)N1CC(=O)NC(C)C,1.1,0.75,·,0.8,-6,25
CCc1nc(C)cn1S(=O)(=O)c1ccc(Cl)c(Cl)c1Cl,0.4,·,0.72,0.1,60*,95*
Cc1onc(-c2c(F)cccc2Cl)c1C(=O)Nc1cccc2nsnc12,0.5,0.64,-0.39,0.8,54*,24
N#CC1=C(N)SC(N)=C(C#N)C1Cc1ccccc1,0.7,-2.2,2,0.5,34,46
COc1ccc(N(C(C)=O)S(=O)(=O)c2cc(OC)ccc2OC)cc1,0.5,-0.08,-1.5,0.7,50*,28
O=S(=O)(NC1CCCC1)c1ccc(Br)s1,0.4,0.9,0.29,0,61*,96*
Cc1nc2cc(S(=O)(=O)N(C)C)ccc2n1-c1ccccc1,0.7,-0.14,-0.38,0.2,25,81*
CCc1[nH]nc2c1C(c1cccc(OC(=O)N3CCOCC3)c1)C(C#N)=C(N)O2 (stereo not drawn),0.6,1.2,1.1,0.3,37,70*
O=C(c1ccccc1Nc1ccc(SC(F)F)cc1)N1CCCCC1,0.5,1.6,·,0.1,53*,88*
Nc1cc(=O)[nH]c(SCCNS(=O)(=O)c2ccccc2)n1,1,-1.7,0.31,1,-3,-2
O=C(c1ccc(Cl)cc1)N1CCN(c2nc(N3CCCCC3)nc(N3CCCCC3)n2)CC1,·,·,1.7,·,·,·
O=c1c([N+](=O)[O-])cc(C(F)(F)F)cn1Cc1c(Cl)cccc1Cl,0.8,·,·,0.5,20,46
O=C(CN1C(=O)CCS(=O)(=O)c2ccccc21)NCc1ccc2c(c1)OCO2,1,0.85,0.033,0.1,2,90*
O=C(NNC(=S)Nc1cccc2ccccc12)c1cccc(Br)c1,0,-0.73,·,0.1,96*,91*
CC1Cc2ccccc2N1C(=O)COC(=O)c1ccc(S(=O)(=O)N(C)C)cc1 (stereo not drawn),1.2,-0.69,·,1,-15,2
CC1(c2nnc(-c3ccc(F)cc3)o2)CC(c2ccccc2)=NO1 (stereo not drawn),·,-1.6,·,·,·,·
N#Cc1cccc(NC(=O)Nc2cccs2)c1,0.2,-1.2,-1.8,0.6,84*,42
Cc1cc(C)cc(N(CC(=O)NC2CCCCC2)C(=O)c2ccc(C)s2)c1,1.1,-0.074,·,0.7,-5,26
Cc1nc2ccccc2n1CC(O)COCC1CC=CCC1 (stereo not drawn),1.1,1.2,·,0.8,-12,22
CSc1ccccc1NC(=O)Nc1ccccc1,0.7,2.2,-0.21,0.4,30,58*
Cc1ccc(Cn2c(SCC(=O)NCc3ccco3)nc3ccsc3c2=O)cc1,0.7,0.7,2.8,0.8,32,20
SMILES,CYP2C9 act,hDAT+cocaine,D1 allo mod,CYP2C19 act,CYP2C9 inh,CYP2C19 inhib
CCOc1ccc(N2CC(C(=O)Nc3ccccc3N3CCOCC3)CC2=O)cc1 (stereo not drawn),0.2,0.078,·,0.6,85*,41
CC(C)(C)c1ccccc1OCCOCCSc1ncccn1,1.2,0.033,·,1.4,-18,-35
Cc1nn(Cc2ccc(C(=O)Nc3ccccc3C(F)(F)F)o2)c(C)c1Br,0.6,-0.29,·,0.1,35,91*
Nc1nc(SCC(=O)N2CCCc3ccccc32)n(-c2ccccc2)n1,0.7,1.6,-0.021,0.3,34,75*
O=C(C1CC1)N1CCc2cc(Br)cc(S(=O)(=O)NCc3ccccn3)c21,1,-0.36,-0.53,1.1,1,-6
CCOC(=O)Cn1c(=N)n(Cc2ccccc2F)c2ccccc21,0.8,1,-1.7,0.8,19,19
Cc1ccc(C)c(S(=O)(=O)NC(CC(C)C)C(=O)O)c1 (stereo not drawn),0.9,·,-0.91,0.9,11,8
Cc1ccc(C(=O)Nc2onc(C)c2C#N)cc1,0.4,0.37,·,0.6,58*,37
O=S(=O)(/C=C/c1ccccc1)Oc1ccccc1,1.1,-0.15,·,0.2,-7,79*
COc1ccc(-c2nnc(SCc3cccc(C)c3)n2N)cc1,1.1,-0.37,·,0.5,-14,52*
Cc1c(Cl)c(C(=O)Nc2nc3ccccc3n2CCN2CCCCC2)nn1C,0.9,·,·,0.8,5,22
CC1CCCC/C1=N\NS(=O)(=O)c1ccc(Br)cc1 (stereo not drawn),0.5,·,·,0.7,51*,26
O=c1ccc(/C=C/c2ccccc2)nn1Cc1ccccc1Cl,0.5,0.75,·,0.6,52*,35
Cn1c(-c2sc3ccccc3c2Cl)n[nH]c1=S,0.2,-0.28,·,0.5,77*,52*
Nn1c(SCc2ccccc2)nnc1-c1ccco1,1.1,0.013,-0.47,0.9,-11,13
COCCn1nnnc1C(c1ccc(OC)cc1)N1CCC(C)CC1 (stereo not drawn),1,-1,0.4,0.3,3,73*
Cc1cc2ncn(C3CC(=O)N(Cc4ccc(N5CCCC5=O)cc4)C3=O)c2cc1C (stereo not drawn),0.6,-0.16,-0.47,0.7,37,30
c1ccc(C[n+]2cccc3c4ccccc4ccc32)cc1,1.3,0.01,·,1,-31,0
CCn1c(COc2ccc(=O)n(-c3ccccc3)n2)nnc1SCc1cccc(OC)c1,0.5,0.12,·,0.8,53*,17
Brc1ccccc1-n1nnc(-c2nccs2)n1,·,-0.76,·,·,·,·
COc1cc(NC(=O)C2CCCN(S(=O)(=O)c3cccc4nsnc34)C2)cc(OC)c1 (stereo not drawn),0.4,-0.31,-0.34,0.7,63*,29
Clc1ccc(CSc2nnc(CN3CCOCC3)n2-c2ccccc2)cc1Cl,0.4,2.6,·,0.2,62*,84*
CS(=O)(=O)N1CCN(c2ccccc2NC(=O)c2ccc(-c3ccc(Cl)cc3Cl)o2)CC1,0.5,0.14,-1,0.8,50*,25
